14 molecules from ChEMBL document CHEMBL4513146, “CO-ADD screening of Karazin Kharkiv National University (Ukraine) compounds” can be followed below.

The structures appear in SMILES notation. Measured potencies and affinities stand elsewhere.

This assay relates to Klebsiella pneumoniae. To be noted: Concentration 32 ug.mL-1;; ASSAY_TEST Inhibition of Bacterial Growth; detection method Absorption (OD600); MEDIA CAMHB; plate type 384well; NBS; CORNING #3640; time 18 hr.
A word on the Inhibition: it is the change of the read-out against control, counted positive when it falls. Consider `COC(=O)c1ccc(NC(=O)Cn2nc3c(Oc4ccccc4)nccn3c2=O)cc1`, for which the Inhibition is reported as -0.72%.
Consider `COc1ccc(-c2cc3c4nn(CC(=O)Nc5cc(OC)cc(OC)c5)c(=O)n4ccn3n2)cc1`, for which the Inhibition amounted to 0.53%.
Then `COc1ccccc1-n1ccn2c(SCC(=O)NCc3ccc(Cl)cc3)nnc2c1=O`, with 9.61%; and `CCc1ccc(N(Cc2ccccc2)S(=O)(=O)c2cccn3c(C)nnc23)cc1`, with 5.96%.
Turning to `Cc1ccc(Sc2nccn3c(=O)n(CC(=O)Nc4ccc(Br)cc4C)nc23)c(C)c1`, the Inhibition is given as -0.35%.
The figure for `O=c1c2nnc(SCc3ccccc3Cl)n2ccn1-c1ccc(F)cc1` is 8%; for `Cc1ccc(NC(=O)Cn2nc3c(Oc4ccccc4)nccn3c2=O)c(Cl)c1` it is -7.35%.
Regarding `COc1cccc(-n2ccn3c(SCC(=O)Nc4ccc5c(c4)OCCO5)nnc3c2=O)c1`, the Inhibition is listed as 14.27%.
With `CCc1nnc2c(S(=O)(=O)N(Cc3cccc(OC)c3)c3ccccc3)cccn12`, the Inhibition is on record as 11.28%.
The figure for `Cc1ccc(-c2ccc3nn(Cc4nc(-c5ccc(Cl)cc5)no4)c(=O)n3n2)cc1` is 0.33%; for `COc1cc(NC(=O)Cn2nc3c(Oc4ccccc4)nccn3c2=O)cc(OC)c1` it is 11.9%; for `O=C(Cn1nc2c(N3CCN(c4ccccc4)CC3)nccn2c1=O)Nc1ccc2c(c1)OCO2` it is 5.9%.
Take `O=C(CSc1nnc2c(=O)n(-c3ccccc3)ccn12)Nc1ccc(Cl)cc1`: the Inhibition is listed as 8.54%.
Consider `Cc1cccc(Oc2nc3ccccc3n3c(=O)n(CC(=O)Nc4ccc5c(c4)OCCO5)nc23)c1C`, for which the Inhibition is 14.16%.
